Results filed as inconclusive are left out. Calls of active or inactive are those of the source. Rule for the calls: active = hit-call score of the fitted dose curve at least 0.9, where 1 is the maximum; inconclusive = response in the unintended direction; inactive = score below 0.9.

In the assay the target is AR (gene 367) (UniProt P10275). Kind of assay: ACEA_AR_antagonist_80hr: ACEA Biosciences xCELLigence Real-Time Cell Analysis on Androgen Receptor Antagonism for Proliferation (AID 2283787).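 Note: 22Rv1 human prostate cancer cells with growth followed by electrical impedance; hits lower the impedance growth signal relative to DMSO.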 In a few lines: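 Measures real-time proliferation of 22Rv1 prostate cancer cells by electrode impedance at 80 hours after dosing. Test articles ran at eight concentrations (1:4 steps, top 100 uM final) in biological duplicate.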
Sequence of AR (gene 367) (P10275 whole entry, looked up): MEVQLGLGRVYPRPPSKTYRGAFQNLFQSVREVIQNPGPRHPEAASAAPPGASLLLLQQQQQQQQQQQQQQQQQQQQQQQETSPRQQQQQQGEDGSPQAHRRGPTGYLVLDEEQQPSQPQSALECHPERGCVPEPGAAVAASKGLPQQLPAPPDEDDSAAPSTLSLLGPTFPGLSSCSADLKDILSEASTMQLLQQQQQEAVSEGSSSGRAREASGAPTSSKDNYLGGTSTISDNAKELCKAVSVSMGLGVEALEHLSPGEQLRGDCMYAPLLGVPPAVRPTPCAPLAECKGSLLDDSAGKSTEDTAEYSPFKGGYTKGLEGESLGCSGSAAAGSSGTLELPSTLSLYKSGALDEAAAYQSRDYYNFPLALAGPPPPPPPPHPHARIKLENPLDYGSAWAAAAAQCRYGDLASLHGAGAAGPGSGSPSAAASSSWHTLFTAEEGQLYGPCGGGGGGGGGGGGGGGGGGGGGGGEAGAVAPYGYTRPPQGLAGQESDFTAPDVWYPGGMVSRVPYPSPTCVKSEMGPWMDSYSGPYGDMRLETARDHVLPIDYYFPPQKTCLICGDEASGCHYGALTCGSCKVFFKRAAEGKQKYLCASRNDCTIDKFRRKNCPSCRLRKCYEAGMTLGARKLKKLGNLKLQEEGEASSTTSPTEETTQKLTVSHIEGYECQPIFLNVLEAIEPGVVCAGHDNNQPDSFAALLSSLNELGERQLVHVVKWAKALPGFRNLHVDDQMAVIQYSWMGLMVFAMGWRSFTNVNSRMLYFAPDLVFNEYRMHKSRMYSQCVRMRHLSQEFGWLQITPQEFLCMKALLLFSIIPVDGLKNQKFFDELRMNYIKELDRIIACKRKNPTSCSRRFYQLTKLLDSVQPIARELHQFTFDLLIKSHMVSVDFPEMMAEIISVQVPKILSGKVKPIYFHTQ
As to `Cc1nn(C)c(Oc2ccccc2)c1C=NOCc1ccc(C(=O)OC(C)(C)C)cc1`, the AC50 was 12.7 µM (active).
Take `CCOC(=O)C(C)Oc1ccc(Oc2nc3ccc(Cl)cc3o2)cc1` (stereo not drawn): the AC50 was 42.6 µM (active).
`N#CSCSc1nc2ccccc2s1`: the AC50 is 15.1 µM (active).
In the case of `C[C@]12CC[C@@H]3c4ccc(O)cc4C[C@@H](CCCCCCCCCS(=O)CCCC(F)(F)C(F)(F)F)[C@H]3[C@@H]1CC[C@@H]2O` (stereo partly drawn), the AC50 is 11.9 µM (active).
Turning to `CCCN(CCC)C(=O)SCC`, the outcome was inactive.
In the case of `CCSC(=O)N(CC(C)C)CC(C)C`, the molecule was called inactive.
`CCCOC(=O)c1ccc(C(=O)OCCC)nc1`: the result was inactive.
Consider `O=C(c1ccccc1)C1CCCCC1`, for which the outcome was inactive.

Usually AC50 stands for the concentration giving half of the maximal activity seen.

The values are drawn from PubChem BioAssay (EPA / NIEHS).
